ELG1 repair inh: blocks ELG1-dependent DNA repair in HEK293T cells; HEK293T ELG1-luciferase reporter, luminescence, 16 h; DNA damage induced by 5-fluorouridine; Potency, µM (series often up to 46.1 µM), for the others: at the top dose activity change, negative = inhibition, hits mostly inhibitors; 330,000 compounds, 2.3% hits; further: on the % scale 0 is the no-effect control and ±100 the full control effect; nearly all actives have a fitted effect of over 55% in size
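DMSO vehicle served as the neutral condition. Each well held 2,000 cells given 5-fluorouridine plus compound; after 16 hr at 37 °C/5% CO2, ONE-Glo was added and luciferase measured 30 min later.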
ELG1 genotoxic: inducers of genotoxicity in HEK293T ELG1-luciferase cells; HEK293T ELG1-luciferase reporter, luminescence, 16 h; Potency, µM (top dose mostly 46 µM), inactives show at the top dose activity change, positive = activation, hits mostly activators; 330,000 compounds, 1.3% hits; AID 504466; further: % of control where 0% means no effect; nearly all actives have a fitted effect of over 60% in size
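Screening used a luciferase reporter fused to human ELG1 in HEK293T cells. Luminescence was read on a CCD plate imager after 16 hr exposure and 30 min ONE-Glo incubation.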
NPC1 prom act: NPC1 promoter activation | Huh7 NPC1 promoter luciferase reporter, 24 h | Potency, µM (titrated, usually from 9.22 µM), for inactives: top-dose activation, hits mostly activators | 320,000 compounds, 2.4% hits; further: % of control where 0% means no effect; nearly all actives have a fitted effect of over 60% in size
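Compounds in DMSO were transferred onto Huh7 NPC1-luciferase reporter cells pre-incubated 2 h; after 24 h at 37 °C, Amplite reagent was dispensed and luminescence recorded 10 min later.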
SMN2 splice enh: SMN2 splice variant enhancement. HEK293 SMN2-luciferase splicing reporter, luminescence, 30-36 h. Potency, µM (doses to about 46.1 µM), inactives show top-dose activity change, positive = activation, usual class: activators. 210,000 compounds, 2.8% hits. AID 1458; further: % of control where 0% means no effect; nearly all actives have a fitted effect of over 55% in size
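qHTS luciferase splicing reporter: luminescence rises when SMN2 exon 7 is included in transfected HEK293 cells. Compound exposure lasted 30-36 h at 37C, with 4.5 mM final sodium butyrate as control, followed by a ONE-Glo read.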
Rab9 promoter act: Rab9 promoter activation; Potency, µM (series often up to 9.22 µM), without a hit: at the top dose activation, negative = inhibition, actives largely listed as activators; 320,000 compounds, 2.8% hits; Huh7 Rab9 promoter-luciferase reporter, luminescence, 24 h; further: % of control where 0% means no effect; nearly all actives have a fitted effect of over 60% in size
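Using Huh7 cells stably transfected with Rab9 promoter–luciferase, compounds were incubated 24 h at 37 °C, 5% CO2; luciferase luminescence was read 10 min after reagent addition.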
FLuc counter: counter-screen for miR-21 project: firefly luciferase inhibitors or activators; 360,000 compounds, 6.9% hits; Potency, µM (doses to about 57.5 µM), without a hit: top-dose activity change, negative = inhibition, hits mostly inhibitors; P08659; purified FLuc, Km substrates, luminescence inhibition;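 further: plate controls were vehicle for no effect and reference inhibitor for full effect; nearly all actives have a fitted effect of over 55% in size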
Target sequence (P08659 whole entry, looked up): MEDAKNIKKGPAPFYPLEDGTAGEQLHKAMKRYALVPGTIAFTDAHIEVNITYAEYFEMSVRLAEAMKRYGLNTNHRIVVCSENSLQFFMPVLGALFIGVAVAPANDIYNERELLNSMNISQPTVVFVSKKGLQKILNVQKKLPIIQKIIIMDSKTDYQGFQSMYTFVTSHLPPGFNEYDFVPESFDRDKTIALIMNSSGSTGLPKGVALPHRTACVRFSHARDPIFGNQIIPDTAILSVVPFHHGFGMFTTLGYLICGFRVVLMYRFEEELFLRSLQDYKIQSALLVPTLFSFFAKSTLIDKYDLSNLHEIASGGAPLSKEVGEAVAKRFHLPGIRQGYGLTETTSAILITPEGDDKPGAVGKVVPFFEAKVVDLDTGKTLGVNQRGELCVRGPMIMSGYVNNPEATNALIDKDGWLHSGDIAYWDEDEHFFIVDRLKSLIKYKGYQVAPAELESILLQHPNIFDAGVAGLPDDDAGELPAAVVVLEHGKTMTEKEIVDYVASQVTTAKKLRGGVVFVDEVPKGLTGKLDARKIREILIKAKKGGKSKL
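Purified P. pyralis luciferase, 10 nM final, with Km-level 10 uM D-luciferin and 10 uM ATP in 50 mM Tris acetate pH 7.5, 10 mM Mg acetate, 0.01% Tween-20, 0.05% BSA; 6-point qHTS titration about 60 µM downward; luminescence read.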
An asterisk follows results filed as active; ? = inconclusive; nt = no result shown; [ ] = another dose, or the depositor's remark. Most compounds without a hit are left out; they make up all but 9.4% or so of the library. The call rests on the fitted dose curve; in most records, active means well fitted curve in the direction sought with a large enough effect; inconclusive means small, poorly fitted or top-dose-only effect, or another doubt; inactive means no such curve, though single readings can be large; an effect the other way counts as inactive or inconclusive. Potency means the concentration at half of the fitted maximal effect.

SMILES	ELG1 repair inh	ELG1 genotoxic	NPC1 prom act	SMN2 splice enh	Rab9 promoter act	FLuc counter
Cc1ccc2nc(-c3cccc(NC(=O)c4cccc5c(Cl)cccc45)c3)oc2c1	nt	nt	nt	11.3%	nt	2.39µM*
COc1ccccc1NC(=O)Cn1c(=O)c(CNc2ccccc2)cc2cc(OC)c(OC)cc21	nt	nt	nt	nt	nt	-7.3%
O=C(CN(Cc1ccco1)C(=O)CNS(=O)(=O)c1ccccc1)NCc1ccc(F)cc1	0.0%	18.4µM*	15.8%	-5.2%	19.7%	6.1%
Cc1ccc(NC(=O)C[n+]2cc(-c3ccc(C)cc3)n3c2CCC3)cc1	0.0%	-5.1%	1.4%	nt	-0.2%	1.1%
CCC(=O)Nc1ccc(C(=O)NNC(=O)c2ccccc2)cc1	17.4%	2.2%	5.2%	nt	-3.7%	-4.2%
C=CCNCC(=O)Nc1sc2c(c1C(=O)Nc1ccc(OC)cc1OC)CCC2	20.6µM*	-10.7%	-5.5%	-3.5%	-10.4%	-3.3%
CCN(C(=O)c1cc2c(=O)n3cccc(C)c3nc2n1CCCOC)C1CCCCC1	23.1µM*	-13.3%	-5.1%	nt	1.8%	3.9%
CC(C)(C)c1ccc(C(=O)NCc2nnc(SCC(=O)NC3CCCC3)o2)cc1	1.9%	-1.2%	1.9%	nt	1.8%	?
Fc1ccc(-n2ncc3c(Nc4ccc5c(c4)OCCO5)ncnc32)cc1	nt	nt	nt	nt	nt	16.9µM*
Cn1c(=O)[nH]c(=O)c2c1nc1n2CCCN1Cc1ccccc1	-1.6%	2.7%	-1.4%	nt	-3.2%	-3.3%
COc1cccc(NC(=O)CSc2nc3cc(OC)c(OC)cc3c3nc(-c4ccccc4)nn23)c1	nt	nt	nt	5.1%	nt	-0.9%
COc1cccc(/C=N/Nc2nn3cnnc3c3ccccc23)c1	?	8.2%	25.1%	-3.9%	15.9%	10.7µM*
COCCN(Cc1ccccc1)C(=O)c1cc(-c2ccc(OC)c(OC)c2)nc2ccccc12	11.6µM*	-22.3%	-0.3%	nt	5.1%	-15.1%
CCOCCc1nn2c(=O)cc(COC(=O)c3ccc4c(c3)OCO4)nc2s1	nt	nt	nt	nt	nt	1.5%
CN1CCN(CC(=O)Nc2nc3ccccc3s2)CC1	?	3.4%	-3.0%	nt	14.4%	-1.3%
COc1ccccc1CCNC(=O)c1ccc(NC(=O)N2CC(C)Sc3ccccc32)cc1 (stereo unspecified)	nt	nt	nt	0.1%	nt	-1.8%
Clc1c(-c2nnc3n2CCC3)sc2ccccc12	?	23.1%	-0.5%	8.0%	2.4%	21.3µM*
COc1nccnc1NS(=O)(=O)c1ccc(N=Cc2c(C)[nH]n(-c3ccc(Cl)cc3)c2=O)cc1	?	3.1%	-2.0%	1.9%	0.0%	?
CNC(=O)c1c(NC(=O)c2cccc(C)c2)sc2c1CCC2	?	?	?	nt	?	21.3µM*
COc1ccc(C(=O)Nc2cccc(C(=O)NCc3ccccc3)c2)cc1	-10.4%	-5.0%	2.8%	1.3%	-2.4%	12µM*
CCOc1ccc(-c2cc(NC(=O)Nc3ccccc3Cl)c(C(=O)OC)s2)cc1	nt	nt	nt	29.1%	nt	8.49µM*
COc1cccc(NC(=O)c2ccc3c(c2)OCCO3)c1	?	2.06µM*	1.78µM*	nt	0.708µM*	0.675µM*
CCOC(=O)c1sc(=S)n(C)c1NC(=O)c1cccc(Br)c1	13µM*	-9.6%	-1.5%	nt	0.8%	-17.7%
Cc1ccsc1/C=N/NC(=O)c1nnn(-c2nonc2N)c1C(C)C	6.0%	-1.5%	-2.6%	nt	-1.2%	16.9µM*
CS(=O)(=O)N1CCc2cc(C(=O)N3CCOCC3)ccc21	?	-1.9%	-3.8%	2.4%	-7.1%	7.4%
SMILES	ELG1 repair inh	ELG1 genotoxic	NPC1 prom act	SMN2 splice enh	Rab9 promoter act	FLuc counter
O=C(C[C@@H]1C/C=C\CC[C@H](Cc2ccc(F)cc2)C(=O)OC[C@@H]2CCCN2C1=O)N[C@H](CO)Cc1ccccc1	20.6µM*	-5.7%	nt	nt	nt	nt
CC(C)c1nn2c(=O)cc(COC(=O)c3cccc(NC(=O)CCc4ccccc4)c3)nc2s1	nt	nt	nt	nt	nt	-16.9%
CCN(CC)c1ccc(C=Nc2ccc(C)cc2C)c(O)c1	?	9.3%	27.5%	nt	?	3.38µM*
CCSc1nc(-c2ccc(Cl)cc2)nc2c1Cc1c(CO)cnc(C)c1O2	nt	nt	nt	nt	nt	0.5%
CCCC(=O)Nc1ccc(C(=O)Nc2nc(CC(=O)OCC)cs2)cc1	-13.1%	-0.7%	0.9%	-3.5%	-0.8%	15.1µM*
Cc1ccc(S(=O)(=O)Cc2cc(F)c([N+](=O)[O-])cc2[N+](=O)[O-])cc1	16.4µM*	-10.1%	-28.4%	nt	-31.0%	-19.0%
COc1ccc(CN2CCN(C(=O)c3ccc(S(=O)(=O)N4CCCCCC4)cc3)CC2)cc1F	6.51µM*	-6.7%	-15.6%	nt	-26.0%	-1.4%
Cc1ccc(-n2[nH]c(C)c(C=Nc3ccc4[nH]c(=O)[nH]c4c3)c2=O)cc1	-25.2%	-17.1%	0.5%	-10.7%	1.2%	?
Cc1ccccc1Oc1cccc(C(=O)/C(C#N)=C/N(C)C)c1	?	?	2.0%	-14.6%	1.9%	?
CC1(C(=O)Nc2nc3ccccc3s2)CC1(Br)Br (stereo unspecified)	?	?	?	nt	?	21.3µM*
Nc1cc(Cl)ccc1Oc1ccccc1	28.8%	3.1%	-2.2%	-0.7%	-1.4%	-17.3%
COc1ccc(CNC(=O)c2nc(Cn3nc(C)c(Br)c3C)no2)cc1OC	nt	nt	nt	-13.5%	nt	1.1%
COc1ccc(C(O)P(=O)(OCCC(C)C)c2ccc(N(C)C)cc2)cc1 (stereo unspecified)	1.1%	-4.8%	0.5%	nt	-1.3%	9.0%
c1ccc2oc(-c3[nH]ncc3CN3CCSCC3)cc2c1	-0.4%	-0.8%	0.9%	nt	3.6%	-1.9%
Cc1cccc(/C(N)=N/OC(=O)c2cccc3ccccc23)c1	?	15.1%	3.55µM*	nt	3.98µM*	4.26µM*
COC(=O)c1ccc(NC(=O)CSCC(=O)OCC(=O)c2ccc(Br)cc2)cc1	5.2%	-0.2%	-3.0%	-10.5%	1.2%	12µM*
COc1ccc2[nH]c3c(c2c1)CCN1C(=O)C(CC(=O)NCC24CC5CC(CC(C5)C2)C4)C[C@H](C(=O)N2CCCCC2)[C@@]31C (stereo partly specified)	13µM*	-8.4%	nt	nt	nt	nt
CCN1CCN(CCCNC(=O)C2CCCN(c3nc4c(C)cc(C)cc4s3)C2)CC1 (stereo unspecified)	?	?	17.4%	nt	3.2%	16.9µM*
O=C(Cc1ccccc1)Nc1c(C(=O)Nc2ccccc2F)oc2ccccc12	nt	nt	nt	4.6%	nt	1.6%
O=C1/C(=C\c2ccc3ccccc3c2)CCCc2ccccc21	?	9.2µM*	-1.8%	-51.0%	22.3%	2.13µM*
O=S(=O)(c1cc(-c2nnc(-c3ccc(Br)cc3)o2)ccc1Br)N1CCCCCC1	20.6µM*	-5.5%	-8.7%	-45.0%	-4.6%	0.8%
COc1ccc(NC(=O)c2cccc(NC(=O)c3ccccc3)c2)cc1	22.8%	4.0%	?	nt	?	?
COc1cc(C(=O)Nc2ccncc2)c([N+](=O)[O-])cc1OC	-25.5%	-4.4%	0.3%	nt	3.0%	-0.6%
